The structures appear in SMILES notation. The source made the active and inactive calls. No rule for the calls is given here.

This assay relates to 80kDa SH. The assay is described as follows: serine hydrolase inhibition in mouse brain membranes, late-stage follow-up, selectivity assay for DAGLb inhibitor project, biochemical, gel-based competitive ABPP, fluorescence, set 2 (AID 602323). The settings on record: mouse brain membrane, at 1 µM, stronger effect = higher value.
As for `O=C(N1CCCCC1Cc1ccccc1)n1cc(-c2ccc(-c3ccccc3Cl)cc2)nn1` (centres undefined), the inhibition was 0% (inactive).

`Cc1ccccc1-c1ccc(-c2cn(C(=O)N3CCCCC3Cc3ccccc3)nn2)cc1` (centres undefined): the inhibition is 0% (inactive).

Turning to `O=C(N1CCCCC1Cc1ccccc1)n1cc(-c2ccc(-c3ccc4c(c3)OCO4)cc2)nn1` (centres undefined), the inhibition is 0% (inactive).

On to `O=C(N1CCCCC1Cc1ccccc1)n1cc(-c2ccc(-c3ccc(OC(F)(F)F)cc3)cc2)nn1` (centres undefined), for which the inhibition is 0% (inactive).

As to `O=C(N1CCCCC1Cc1ccccc1)n1cc(-c2cc(F)cc(F)c2)nn1` (centres undefined), the inhibition was 80% (active).

Turning to `O=C(N1CCCCC1Cc1ccccc1)n1cc(-c2ccc(OC(F)(F)F)cc2)nn1` (centres undefined), the inhibition was 20% (inactive).

Take `CC(C)(C)OC(=O)NCCCCCN(CCc1ccccc1)C(=O)n1cc(-c2ccc(OC(F)(F)F)cc2)nn1`: the inhibition is 80% (active).

On to `O=C(N1CCCCC1Cc1ccccc1)n1cc(-c2ccc(Br)cc2)nn1` (centres undefined), for which the inhibition was 50% (active).

In the case of `O=C(N(CCc1ccccc1)Cc1ccco1)n1cc(-c2ccc(OC(F)(F)F)cc2)nn1`, the inhibition was 80% (active).

`O=C(N1CCCCC1Cc1ccccc1)n1cc(-c2ccccc2-c2ccccc2)nn1` (centres undefined): the inhibition was 80% (active).

On to `O=C(N1CCCCC1Cc1ccccc1)n1cc(-c2ccc(-c3cccc(C(F)(F)F)c3)cc2)nn1` (centres undefined), for which the inhibition was 0% (inactive).

As for `O=C(N1CCCCC1Cc1ccccc1)n1cc(-c2cccc(-c3ccccc3)c2)nn1` (centres undefined), the inhibition was 0% (inactive).

On to `O=C(c1ccc(-c2ccc(-c3cn(C(=O)N4CCCCC4Cc4ccccc4)nn3)cc2)cc1)N1CCCCC1` (centres undefined), for which the inhibition is 40% (inactive).

Turning to `O=C(N1CCCCC1Cc1ccccc1)n1cc(-c2ccc(-c3ccccc3OC(F)(F)F)cc2)nn1` (centres undefined), the inhibition is 10% (inactive).

One may read the inhibition as the share of the control response that was lost under treatment.

The record behind these values is PubChem BioAssay AID602323 (The Scripps Research Institute Molecular Screening Center, 2012).
